Results filed as inconclusive are left out. Some compounds were tested as several samples or in several runs, with calls that do not always agree. Calls of active or inactive are those of the source. How the source made its calls: active means hit-call score of the fitted dose curve at least 0.9, where 1 is the maximum; inconclusive means response in the unintended direction; inactive means score below 0.9.
Experiment: ATG_M_32_TRANS: Attagene TRANS-FACTORIAL HepG2 Assay for M32 Transcription Factor (Internal Marker) (AID 2282984)
Details: HepG2 Attagene TRANS M32 internal marker reporter
Method: ATG_TRANS is a cell-based, multiplexed-readout assay that uses HepG2, a human liver cell line, with measurements taken at 24 hours after chemical dosing in a 24-well plate.ATG_M_32_TRANS is one of 30 assay component(s) measured or calculated from the ATG_TRANS assay. It is designed to make measurements of mRNA induction, a form of inducible reporter, as detected with fluorescence intensity signals by Reverse transcription polymerase chain reaction (RT-PCR) and Capillary electrophoresis technology.Data from the assay component ATG_M_32_TRANS was analyzed into 1 assay endpoint. This assay endpoint, ATG_M_32_TRANS, was analyzed in the positive analysis fitting direction relative to DMSO as the negative control and baseline of activity. Using a type of inducible reporter, measures of mRNA for gain-of-signal activity can be used to understand the background control at the transcription factor-level as they relate to the gene . Furthermore, this assay endpoint can be referred to as a secondary readout, because this assay has produced multiple assay endpoints where this one serves a background control function. To generalize the intended target to other relatable targets, this assay endpoint is annotated to the background measurement intended target family, where the subfamily is internal marker.
Human liver HepG2 cells are transiently transfected with multiple reporter transcription units (MRTUs) in 6-well plates using FuGene 6 reagent (Roche; 3 ml FuGene/1 mg DNA). The MRTU constructs are regulated by a cis-regulating element (promoter). […] A major difference between the CIS and TRANS system is that in CIS activities of endogenous TFs are measured, whereas the TRANS assay evaluates changes in activities of exogenous, chimeric NR-Gal4 proteins. […] At the end of 24 hour incubation, total RNA was isolated using TriZol reagent (Invitrogen). The isolated RNA is then reverse-transcribed using oligo(dT) primer and Mo-MLV reverse transcriptase (Invitrogen) with DNAse I (Ambion) treatment for 30 min. The one-tenth of the produced cDNA was amplified by PCR using Taq DNA polymerase (Invitrogen) and two reporter sequence-specific primers. The PCR products were fluorescently labeled by primer extension with 6-arboxyfluorescein (6-FAM) 5'-labeled reporter sequence-specific primer (2 min at 95 C, 20 s at 68 C and 10 min at 72 C) and these products were digested with 5U of HpaI (New England Biolabs) for 2h at 37 C. The fragments were purified using Qiaquick PCR columns (Qiagen), analyzed on an ABI 3130xL genetic analyzer (Applied Biosystems) with peak positions identified by using a set of X-rhodamine (ROX)-labeled MapMarker1000 molecular weight standards (BioVentures). The raw capillary electrophoresis data was processed using Attagraph software (Attagene).

SMILES | outcome | AC50
CCOC(=O)c1ccc(O)cc1 | inactive | 
S=C(S)NCCNC(=S)S.[Mn+2].[S-]C([S-])=NCCN=C([S-])[S-].[Zn+2] | inactive | 
O=C(c1ccc(O)cc1O)c1ccc(O)cc1O | inactive | 
CCSC(=O)N(CC(C)C)CC(C)C | inactive | 
CCCCOCCOCCOCc1cc2c(cc1CCC)OCO2 | inactive | 
CC(=O)[C@H]1CC[C@H]2[C@@H]3CCC4=CC(=O)CC[C@]4(C)[C@H]3CC[C@]12C | inactive | 125 µM (active)
CCN(CC)C(=O)c1cccc(C)c1 | inactive | 
CCCN(CCC)C(=O)SCC | inactive | 
CCCCCOC(=O)COc1cc(N2C(=O)C3=C(CCCC3)C2=O)c(F)cc1Cl | inactive | 
c1ccc2[nH]c(-c3cscn3)nc2c1 | inactive | 
O=C(c1ccccc1)C1CCCCC1 | inactive | 
C#C[C@]1(O)CC[C@H]2[C@@H]3CCC4=CC(=O)CC[C@@H]4[C@H]3CC[C@@]21CC | inactive | 
Oc1ccc(C(c2ccc(O)cc2)C(Cl)(Cl)Cl)cc1 | inactive | 
C[C@]12CC[C@@H]3c4ccc(O)cc4C[C@@H](CCCCCCCCCS(=O)CCCC(F)(F)C(F)(F)F)[C@H]3[C@@H]1CC[C@@H]2O (stereo not given in full) | inactive | 
CSC(=O)c1cccc2nnsc12 | inactive | 
CCN(Cc1c(F)cccc1Cl)c1c([N+](=O)[O-])cc(C(F)(F)F)cc1[N+](=O)[O-] | inactive | 
OB(O)O | inactive | 
CCCCC(CC)CN1C(=O)C2C3C=CC(C3)C2C1=O (stereo not given) | inactive | 
Cc1nn(C)c(Oc2ccccc2)c1C=NOCc1ccc(C(=O)OC(C)(C)C)cc1 | inactive | 

SMILES | outcome | AC50
CN(C)C(=O)Nc1ccc(Cl)c(Cl)c1 | inactive | 
N[C@@H](Cc1cc(I)c(Oc2ccc(O)c(I)c2)c(I)c1)C(=O)O | inactive | 
CC(C)CCCCCCc1ccc(O)cc1 | inactive | 53.4 µM (active)
N#CSCSc1nc2ccccc2s1 | inactive | 
O=C(O)c1ccccc1 | inactive | 
C=CCOC(Cn1ccnc1)c1ccc(Cl)cc1Cl (stereo not given) | inactive | 
CC(=O)S[C@@H]1CC2=CC(=O)CC[C@]2(C)[C@H]2CC[C@@]3(C)[C@@H](CC[C@@]34CCC(=O)O4)[C@H]12 | inactive | 
CCCCOC(=O)[C@@H](C)Oc1ccc(Oc2ccc(C(F)(F)F)cn2)cc1 | inactive | 
COCCO | inactive | 
COC(=O)c1ccccc1S(=O)(=O)NC(=O)Nc1nc(OC(F)F)cc(OC(F)F)n1 | inactive | 
COC(=O)c1c(Cl)nn(C)c1S(=O)(=O)NC(=O)Nc1nc(OC)cc(OC)n1 | inactive | 
CCCCOC(=O)C(C)Oc1ccc(Oc2ccc(C(F)(F)F)cn2)cc1 (stereo not given) | inactive | 
c1ccc(Nc2ccccc2)cc1 | inactive | 
CCCOC(=O)c1ccc(C(=O)OCCC)nc1 | inactive | 
CC(C)(c1ccc(O)cc1)c1ccc(O)cc1 | inactive | 
O=C(O)C1(C(=O)Nc2ccc(Cl)cc2Cl)CC1 | inactive | 
CCC(O)=C1C(=O)CC(C(=O)O)CC1=O (stereo not given) | inactive | 
CCNc1nc(N)nc(Cl)n1 | inactive | 
CCCCC(CC)COC(=O)c1ccccc1C(=O)O (stereo not given) | inactive | 

— PubChem BioAssay (EPA / NIEHS)
